High-throughput results: PubChem BioAssay, National Center for Advancing Translational Sciences (NCATS)
Most compounds without a hit are left out; they make up all but 10% or so of the library.
PNC inhibitor: perinucleolar compartment assembly inhibition; PC3M PTB-GFP, PNC prevalence imaging, 16 h; stronger effect = lower value; activity change (PNC), negative = inhibition, % at 10 µM; actives 3.1% (n = 140,000);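 active = readout at or below -70, meaning at least 70% loss of cells showing the perinucleolar compartment, a nuclear body marking cancer cells; inconclusive = readout between -30 and a set limit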;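 also: plate controls were DMSO wells for no effect and camptothecin positive control wells for full effect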
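PC3M cells stably expressing PTB-GFP, 750–1000 cells/well, treated 16 h at 37 °C with compound (23 nl of library stock), in duplicate. After paraformaldehyde fixation and Hoechst stain, imaged at 20x; PNC prevalence scored by image analysis.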
HPGD inh: HPGD (human) dehydrogenase inhibition. P15428. purified HPGD, NADH fluorescence kinetic, PGE2 substrate. Potency, µM, without a hit: at the top dose activity change, negative = inhibition, usual class: inhibitors. actives 4.3% (n = 150,000). AID 894; also: potency is read from the fitted curve at half-maximal effect
Target sequence (P15428 whole entry, looked up): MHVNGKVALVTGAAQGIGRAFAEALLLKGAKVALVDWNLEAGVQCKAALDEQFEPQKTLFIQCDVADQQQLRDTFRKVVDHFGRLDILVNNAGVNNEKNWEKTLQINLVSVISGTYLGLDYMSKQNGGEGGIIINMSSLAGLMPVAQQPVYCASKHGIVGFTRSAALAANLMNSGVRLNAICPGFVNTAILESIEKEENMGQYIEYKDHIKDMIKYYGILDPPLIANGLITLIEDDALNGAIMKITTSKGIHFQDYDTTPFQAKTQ
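NADH formation kinetics: reaction with 30 uM PGE2 and 1 mM NAD+ (final), 20 nM enzyme, Tris-HCl pH 8 with Tween 20, after 15 min compound preincubation at room temperature. Fluorescence change, last versus first of five reads.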
12-hLO inh: inhibitors of human 12-lipoxygenase (ALOX12) | purified 12-hLO, xylenol orange hydroperoxide absorbance | actives 0.12% (n = 150,000) | Potency, µM (series often up to 57.1 µM), without a hit: top-dose activity change, negative = inhibition, most hits filed as inhibitors | P18054; active = well fitted inhibition curve with a large enough effect; inconclusive = small, poorly fitted or top-dose-only effect; also: potency is read from the fitted curve at half-maximal effect; nearly all actives have a fitted effect of over 55% in size
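Xylenol orange chromogenic assay: hydroperoxide from 12hLO oxidises Fe(II), giving red-shifted Fe(III)-XO absorbance. Conditions: 150 nM enzyme, 40 uM arachidonic acid, 25 mM Hepes pH 7.0, 0.01% Triton X-100, 30 min, room temperature.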
LMNA splice mod: LMNA splicing modulation. HeLa LMNA splicing GFP/RFP minigene ratio, 48 h. Potency, µM (series often up to 46.1 µM), inactives show at the highest dose ratio change, negative = inhibition, actives largely listed as inhibitors. actives 0.01% (n = 200,000); active = well fitted inhibition curve with a large enough effect in the signal ratio, with a control signal flat, not every such curve was filed as active; inconclusive = small, poorly fitted or top-dose-only effect, or effect the other way, or a change in a side signal; the % refers to the signal ratio; also: potency is read from the fitted curve at half-maximal effect
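S3 HeLa cells stably expressing lamin A-EGFP splicing minigene plus DsRed2, 600 cells/well, 48 h compound exposure at 37C. Laser-scanning cytometry; analysed as GFP (500-530 nm)/RFP (575-640 nm) total intensity ratio; 0.5% DMSO vehicle.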
ALDH1A1 inh: inhibitors of human aldehyde dehydrogenase 1A1; P00352; Purified ALDH1A1, NADH fluorescence, propionaldehyde substrate; Potency, µM (series often up to 75.3 µM), without a hit: at the top dose activity, negative = inhibition, usual class: inhibitors; actives 7.3% (n = 220,000);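 also: potency is read from the fitted curve at half-maximal effect; plate controls were no enzyme wells and a reference inhibitor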
Target sequence (P00352 whole entry, looked up): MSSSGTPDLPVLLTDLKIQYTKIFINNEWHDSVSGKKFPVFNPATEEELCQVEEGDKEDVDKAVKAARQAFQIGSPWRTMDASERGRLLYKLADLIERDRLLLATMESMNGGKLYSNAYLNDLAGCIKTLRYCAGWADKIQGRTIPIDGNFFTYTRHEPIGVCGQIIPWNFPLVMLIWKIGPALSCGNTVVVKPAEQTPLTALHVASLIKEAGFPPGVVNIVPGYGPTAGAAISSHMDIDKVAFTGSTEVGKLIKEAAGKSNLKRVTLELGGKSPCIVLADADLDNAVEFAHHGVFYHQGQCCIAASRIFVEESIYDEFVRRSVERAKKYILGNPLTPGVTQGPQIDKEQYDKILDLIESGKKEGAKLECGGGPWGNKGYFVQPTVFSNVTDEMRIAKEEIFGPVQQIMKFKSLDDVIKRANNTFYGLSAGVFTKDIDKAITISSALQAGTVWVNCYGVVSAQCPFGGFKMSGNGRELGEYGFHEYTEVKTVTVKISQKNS
* hit, by the source's call; ? = inconclusive; . = not tested or not shown; [ ] = remark or other dose. Unless noted, calls follow the shape of the dose curve; as a rule, active = well fitted inhibition curve with a large enough effect (not every such curve was filed as active); inconclusive = small, poorly fitted or top-dose-only effect, or another doubt; inactive = no such curve, though single readings can be large or run the other way. Unless noted, % is scaled to controls: 0 for no effect and ±100 for the full control effect.

SMILES | PNC inhibitor | HPGD inh | 12-hLO inh | LMNA splice mod | ALDH1A1 inh
NC(=O)c1c(NC(=S)Nc2ccc(F)cc2)sc2c1CCCC2 | . | . | . | . | 10µM*
Cc1cc(C)nc(NS(=O)(=O)c2ccc(NC(=O)c3cc(-c4ccccc4)nc4ccccc34)cc2)n1 | ? | -11% | -1% | ? | ?
COCCCNc1ncnc2c1cnn2-c1ccc(C)cc1C | ? | 7.9µM* | -4% | -19% | -6%
COC(=O)[C@@H](N)CS | 14 | -12% | -3% | ? | 3.2µM*
O=S(=O)(Nc1ccc(N=Nc2ccc(O)c3ccccc23)cc1)c1ccccc1 | ? | 32µM* | -10% | ? | -1%
S=c1nc(C2CCCCC2)[nH]c2ccccc12 | . | . | . | . | 3%
CCC(Oc1ccccc1)C(=O)Nc1cc(-c2ccccc2OC)nn1-c1ccccc1 (centres undefined) | . | . | . | -4%[46 µM] | .
COc1ccc(OC)c(N/C=C2/CCCCC2=O)c1 | 17 | 18µM* | -4% | -5% | ?
CC(C)NC(=O)CSc1nc2ccccc2c(=O)n1Cc1ccc(C(=O)NC(C)C)cc1 | . | . | . | 10%[46 µM] | .
CCn1c(SCC(=O)Nc2ccc(C(C)=O)cc2)nc2nc3c(cc2c1=O)CCCC3 | -5 | -14% | -1% | -5% | 0.89µM*
CCn1ncc(CNC(=O)c2cccc([N+](=O)[O-])c2)c1C | -92* | -2% | -6% | -17% | 12%
O=C(COc1ccccc1)Nc1sc2c(c1C(=O)NCc1cccnc1)CCCC2 | 21 | -12% | 0% | 14% | 20µM*
CC1(C)OC(=O)C(=NNc2ccc(Br)cc2)C(=O)O1 | -19 | -15% | -3% | ? | 13µM*
O=c1[nH]n2c(=O)c3c([nH]c2c1N=Nc1cccc(Cl)c1)CCCC3 | -18 | 16µM* | 3% | ? | -2%
Oc1c(Cl)ccc(Cl)c1Cl | . | -9% | -3% | . | -5%
COc1ccc(-c2coc3cc(O)ccc3c2=O)c(OC)c1O | . | ? | 3% | -5% | ?
COc1ccc(Cn2nnnc2C(c2cccs2)N2CCCCCC2)cc1 (centres undefined) | 13 | -16% | 2% | -4% | 13µM*
COc1cc(C2C(=O)N(C3CCCCCC3)CC(=O)N2Cc2ccccc2)ccc1OC(C)C (centres undefined) | . | . | . | -4%[46 µM] | .
Cn1nc(-c2ccc(C(=O)O)cc2)c2ccccc2c1=O | 35 | 7.9µM* | 4% | -23% | 6%
Cc1cc(C)cc(NS(=O)(=O)c2cnc(Cl)c(Cl)c2)c1 | ? | -10% | -2% | 14% | 3.5µM*
O=C(/C=C/c1ccccc1)N1CCN(c2c(Cl)cccc2[N+](=O)[O-])CC1 | ? | 14µM* | -2% | ? | ?
Cc1ccccc1-c1cncnc1N1CCNCC1 | . | -2% | 0% | -4% | -9%
N#CCCN1CCN(C(=S)c2ccc(-c3cc(Cl)ccc3Cl)o2)CC1 | 36 | -14% | -11% | ? | ?
CC(Sc1ncnc2ccccc12)C(=O)Nc1ccc2c(c1)OCCO2 (centres undefined) | -10 | -12% | -4% | ? | ?
CCCCN(c1ccccc1)c1ncnc2c1cnn2-c1ccc(Cl)cc1 | . | . | . | -3%[46 µM] | .
SMILES | PNC inhibitor | HPGD inh | 12-hLO inh | LMNA splice mod | ALDH1A1 inh
O=C(CCCCCn1c(=O)[nH]c2ccsc2c1=O)NCc1cccs1 | ? | ? | 0% | 19% | 4%
COCCNC(=S)N/N=C(\C)c1ccc(O)cc1 | 0 | -15% | -8% | -5% | 18%
CCOC(=O)C(=O)Nc1nnc(C2CCCCC2)s1 | 24 | 16µM* | -3% | -1% | 32µM*
c1ccc(CCNc2ccccc2)cc1 | . | . | . | -11%[46 µM] | -13%
COc1ccc(NC(=O)c2ccc3c(=O)n(-c4ccc(OC)cc4OC)c(=S)[nH]c3c2)cc1 | . | . | . | . | 13µM*
COc1ccc(CC(=O)NCC(=O)N/N=C/c2ccco2)cc1 | ? | -10% | -1% | -8% | ?
Cc1cnc(C)c(N(C)NC(=S)Nc2ccccc2)n1 | -109* | 70% | 1% | 4% | 7%
CCOC(=O)c1ccc(NC(=O)C(CC)Sc2nc3ncccc3o2)cc1 (centres undefined) | . | . | . | 8%[46 µM] | .
COc1ccc(C(=O)OC2CC3CC[C@H](C2)N3C(C)=O)cc1OC (some centres undefined) | . | 0% | . | . | 9%
O=C(O)C12CC3CC(C1)CC(n1ncc(N4CCN(c5ccccc5)CC4)c(Cl)c1=O)(C3)C2 | -9 | -5% | 1% | -11% | 7.1µM*
O=[N+]([O-])c1ccc(-c2csc(N/N=C/c3cccnc3)n2)cc1 | . | . | . | 9%[46 µM] | -7%
C[C@H](C(=O)O)c1cccc(Oc2ccccc2)c1 | . | -9% | 0%[25.6 µM] | ? | 4%[20.9 µM]
CCCCNC(=O)c1onc(CSc2ccc(C)c(C)c2)c1C(=O)O | ? | -16% | -8% | ? | 6%
CC(C)n1c(SCC(=O)Nc2nc3c(s2)CCCC3)nc2c1c(=O)n(C)c(=O)n2C | -100* | -16% | -1% | ? | -22%
C[N+](C)(C)c1ccc(/C=N/Nc2nc(Cl)c(C#N)c(Cl)c2Cl)cc1 | ? | -24% | 0% | -14% | 16µM*
CN(C(=O)CSc1nc2ccccc2n1CCc1ccccc1)C1CCS(=O)(=O)C1 (centres undefined) | ? | -14% | 4% | -4% | 22µM*
COC(CNC(=O)c1cc(C(=O)c2c(-c3c(Cl)cccc3Cl)noc2C)c[nH]1)OC | -3 | -22% | 0% | ? | 10µM*
CCCC(c1nnnn1CS(=O)(=O)c1ccc(C)cc1)N1CCN(c2ccccc2)CC1 (centres undefined) | ? | -5% | -1% | -7% | 4%
S=C(c1cn(CCOc2cccc3ccccc23)c2ccccc12)N1CCCC1 | 31 | -11% | -1% | ? | 28µM*
Cc1ccc(C(c2nnnn2CC2CCCO2)N2CCN(C)CC2)cc1 (centres undefined) | . | . | . | 3%[46 µM] | 0%
COc1ccc(/C=N/NC(=O)C(Cc2c[nH]c3ccccc23)NC(=O)OCC(C)C)cc1[N+](=O)[O-] (centres undefined) | ? | -8% | -6% | 0% | 13µM*
O=C(NC(=S)Nc1ccc(Cc2ccncc2)cc1)c1ccccc1 | 90 | ? | -9% | ? | 18µM*
N#Cc1nc(COc2ccccc2)oc1N1CCCCC1 | 24 | ? | -7% | 9% | 13µM*
N#Cc1ccc(CN2CCCC3(CCN(C(=O)c4csnn4)CC3)C2)cc1 | . | -10% | -2% | . | -1%
CCC1CCCCN1C(=S)NC(=O)c1cccs1 (centres undefined) | . | . | . | 9%[46 µM] | ?
CC1CCc2c(sc(Nc3nc4c(F)cccc4s3)c2C(N)=O)C1 (centres undefined) | ? | ? | -3% | ? | ?
CC1CCN(Cc2c(O)ccc3c2O/C(=C\c2ccco2)C3=O)CC1 | 37 | -18% | -10% | 1% | 25µM*
